In PubChem BioAssay AID1159580 (chemical genetic matrix, 2015):
Where “and” joins values, the source holds several entries; their conditions need not be identical. Equal entries are not always repeated. Hit rate of the full screen: of about 5,500 compounds, about 2,000 (36%) were called active. About 18% were inconclusive and are not listed. Rule as the data show it: active = normalized growth mostly below about 0.91 (no sharp cut-off); inconclusive = no clear call, values can overlap the other calls; inactive = mostly above about 0.92. The list shows a part of the results.

Experiment: chemical genetic growth profiling, strain panel (AID 1159580);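 also: tested at 20 µM; growth read once vehicle control cultures reached saturation at 30 °C; 1 = growth at the plate median or of vehicle wells; lower values mean less growth of the strain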
Conditions: S. cerevisiae deletion strains, growth OD

Measured: normalized growth

CC(C)CC1C(=O)N2CCC[C@H]2C2(O)O[C@](NC(=O)C3C=C4c5cccc6[nH]c(Br)c(c56)C[C@H]4N(C)C3)(C(C)C)C(=O)N12 (stereo partly specified)
inactive: locus YAL013W, strain DEP1, stronger effect = lower value 0.989 | locus YAL021C, strain ccr4, stronger effect = lower value 0.976 | locus YAL026C, strain drs2, stronger effect = lower value 0.991 | locus YAL030W, strain snc1, stronger effect = lower value 0.998 | locus YBL061C, strain skt5, stronger effect = lower value 0.987 | locus YBR009C, strain hhf1, stronger effect = lower value 0.996 | locus YBR021W, strain FUR4, stronger effect = lower value 0.996 | locus YBR023C, strain chs3, stronger effect = lower value 0.992 | locus YBR171W, strain sec66, stronger effect = lower value 0.981 | locus YBR229C, strain ROT2, stronger effect = lower value 0.993 | locus YBR231C, strain swc5, stronger effect = lower value 0.968 | locus YBR279W, strain paf1, stronger effect = lower value 0.988 | locus YCL011C, strain gbp2, stronger effect = lower value 0.976 | locus YCL016C, strain dcc1, stronger effect = lower value 0.995 | locus YCL029C, strain bik1, stronger effect = lower value 0.961 | locus YCL069W, strain vba3, stronger effect = lower value 0.997 | locus YCR088W, strain abp1, stronger effect = lower value 0.99 | locus YDL005C, strain med2, stronger effect = lower value 0.987 | locus YDL035C, strain GPR1, stronger effect = lower value 0.993 | locus YDL040C, strain nat1, stronger effect = lower value 0.984 | locus YDL074C, strain BRE1, stronger effect = lower value 0.974 | locus YDL101C, strain DUN1, stronger effect = lower value 0.988 | locus YDL134C, strain PPH21, stronger effect = lower value 0.992 | locus YDL185W, strain tfp1, stronger effect = lower value 0.947 | locus YDL192W, strain arf1, stronger effect = lower value 0.965 | locus YDR001C, strain nth1, stronger effect = lower value 0.972 | locus YDR069C, strain doa4, stronger effect = lower value 0.983 | locus YDR101C, strain arx1, stronger effect = lower value 0.984 | locus YDR137W, strain rgp1, stronger effect = lower value 0.885 | locus YDR150W, strain NUM1, stronger effect = lower value 0.976 | locus YDR159W, strain sac3, stronger effect = lower value 0.989 | locus YDR162C, strain NBP2, stronger effect = lower value 0.989 | locus YDR195W, strain ref2 0.962 | locus YDR297W, strain sur2, stronger effect = lower value 0.976 | locus YDR318W, strain mcm21, stronger effect = lower value 0.977 | locus YDR334W, strain swr1, stronger effect = lower value 0.973 | locus YDR335W, strain msn5, stronger effect = lower value 0.995 | locus YDR388W, stronger effect = lower value 0.989 | locus YDR392W, strain spt3, stronger effect = lower value 0.959 | locus YDR502C, strain sam2, stronger effect = lower value 0.972 | locus YEL003W, strain gim4, stronger effect = lower value 0.981 | locus YEL037C, strain rad23, stronger effect = lower value 0.989 | locus YEL061C, strain CIN8 (second series), stronger effect = lower value 0.995 | locus YEL061C, strain CIN8, stronger effect = lower value 0.982 | locus YER015W, strain faa2, stronger effect = lower value 0.972 | locus YER016W, strain bim1, stronger effect = lower value 0.982 | locus YER110C, stronger effect = lower value 0.964 | locus YER111C, strain swi4, stronger effect = lower value 0.993 | locus YER155C, strain BEM2 (second series), stronger effect = lower value 0.973 | locus YER155C, strain BEM2, stronger effect = lower value 0.985 | locus YER167W, strain BCK2, stronger effect = lower value 0.961 | locus YFR010W, strain ubp6, stronger effect = lower value 1.01 | locus YGL078C, strain dbp3, stronger effect = lower value 0.965 | locus YGL086W, strain mad1, stronger effect = lower value 0.97 | locus YGL167C, strain pmr1, stronger effect = lower value 0.974 | locus YGL173C, strain kem1, stronger effect = lower value 1 | locus YGL227W, strain vid30, stronger effect = lower value 0.994 | locus YGL240W, strain doc1, stronger effect = lower value 0.943 | locus YGL248W, strain PDE1, stronger effect = lower value 0.987 | locus YGL253W, strain hxk2, stronger effect = lower value 0.993 | locus YGR078C, strain PAC10, stronger effect = lower value 0.989 | locus YGR135W, strain pre9, stronger effect = lower value 0.982 | locus YGR229C, strain SMI1, stronger effect = lower value 1.01 | locus YGR252W, strain gcn5, stronger effect = lower value 1.14 | locus YHR013C, strain ard1, stronger effect = lower value 0.945 | locus YHR027C, strain rpn1, stronger effect = lower value 0.962 | locus YHR030C, strain SLT2, stronger effect = lower value 0.981 and 0.978 | locus YHR079C, strain IRE1 (second series), stronger effect = lower value 0.982 | locus YHR079C, strain IRE1, stronger effect = lower value 0.986 | locus YHR094C, strain hxt1, stronger effect = lower value 0.966 | locus YHR129C, strain ARP1, stronger effect = lower value 0.985 | locus YHR142W, strain chs7, stronger effect = lower value 1.01 | locus YHR200W, strain rpn10, stronger effect = lower value 0.976 | locus YIL066C, strain RNR3, stronger effect = lower value 0.981 | locus YIL073C, strain SPO22, stronger effect = lower value 0.925 | locus YIL125W, strain kgd1, stronger effect = lower value 0.965 | locus YIR030C, strain dcg1, stronger effect = lower value 0.987 | locus YJL092W, strain hpr5, stronger effect = lower value 0.968 | locus YJL095W, strain BCK1 (second series), stronger effect = lower value 0.999 | locus YJL095W, strain BCK1, stronger effect = lower value 0.971 and 0.976 | locus YJL115W, strain asf1, stronger effect = lower value 0.958 | locus YJL129C, strain trk1, stronger effect = lower value 0.957 | locus YJL134W, strain LCB3, stronger effect = lower value 0.983 | locus YJL154C, strain vps35, stronger effect = lower value 0.979 | locus YJL164C, strain tpk1, stronger effect = lower value 0.997 | locus YJL166W, strain qcr8, stronger effect = lower value 0.996 | locus YJL168C, strain set2, stronger effect = lower value 0.977 | locus YJL187C, strain SWE1 (second series), stronger effect = lower value 0.979 | locus YJR043C, strain POL32, stronger effect = lower value 0.995 | locus YJR066W, strain TOR1, stronger effect = lower value 0.993 | locus YJR075W, strain HOC1, stronger effect = lower value 0.992
